# The full list was thinned out, with hits kept by preference.
# HT1080 IDH1KD tx: HT-1080 IDH1 knockdown cell toxicity (counter line); HT-1080 IDH1 knockdown viability, ATP luminescence, 48 h; Potency, µM (series often up to 46.1 µM), most hits filed as cytotoxic; actives 2% (n = 360,000)
#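 Luminescent ATP read-out (CellTiter-Glo, 10 min at room temperature) after 48 h compound exposure at 37 °C gave viability of IDH1-knockdown HT-1080 cells. Activity was normalised to DMSO and cell-free wells, then fitted as concentration-response curves.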
# IL1B secr inh: blocks inflammasome-driven IL-1 beta release. THP-1 LPS/ATP IL-1B secretion, AlphaLISA, 16 h; stronger effect = lower value. activity change, % at 57.5 µM. actives 4.7% (n = 360,000). AID 743279; in the data active = activity change below about -50%; inconclusive = mostly about -30% to -49%
#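 Secreted IL-1B measured by AlphaLISA bead assay after 16 h compound exposure of THP-1 cells; compounds (final up to 57.5 uM) added 1 h before LPS (250 ng/mL) and ATP (1.25 mM) stimulation; lower signal means less secretion.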
# ALOX12 inh: inhibitors of human 12S-lipoxygenase ALOX12; P18054; purified 12hLO, xylenol orange hydroperoxide absorbance; Potency, µM (doses to about 108 µM), most hits filed as inhibitors; actives 1.1% (n = 580,000); AID 1671190
# Target sequence (P18054 whole entry, looked up): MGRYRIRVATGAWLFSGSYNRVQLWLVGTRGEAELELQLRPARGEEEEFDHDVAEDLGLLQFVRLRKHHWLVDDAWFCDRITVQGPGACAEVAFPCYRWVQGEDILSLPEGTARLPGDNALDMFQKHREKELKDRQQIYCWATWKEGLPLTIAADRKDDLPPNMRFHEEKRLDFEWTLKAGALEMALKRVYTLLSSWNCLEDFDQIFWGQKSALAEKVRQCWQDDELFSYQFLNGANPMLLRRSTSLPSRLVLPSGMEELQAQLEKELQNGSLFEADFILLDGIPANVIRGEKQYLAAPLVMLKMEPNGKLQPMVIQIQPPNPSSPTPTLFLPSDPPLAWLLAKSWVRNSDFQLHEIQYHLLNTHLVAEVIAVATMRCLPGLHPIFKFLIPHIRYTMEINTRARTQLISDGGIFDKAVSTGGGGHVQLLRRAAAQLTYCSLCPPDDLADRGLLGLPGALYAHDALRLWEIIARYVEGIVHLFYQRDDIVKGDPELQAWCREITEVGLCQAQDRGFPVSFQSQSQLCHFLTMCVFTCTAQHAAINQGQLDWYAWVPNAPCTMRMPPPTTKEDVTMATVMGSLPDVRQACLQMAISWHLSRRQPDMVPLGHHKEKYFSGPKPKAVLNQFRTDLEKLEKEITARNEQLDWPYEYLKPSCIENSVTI
#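 Purified human 12hLO at 150 nM in 25 mM Hepes, 0.01% Triton X-100, pH 7.0, preincubated 15 min at room temperature with compound. Reaction started with 40 uM arachidonic acid, 30 min at room temperature. Hydroperoxide measured by Fe-xylenol orange, 573/405 nm absorbance ratio.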
# DT40 TDP1 CPT: growth inhibition of DT40 Tdp1-/-;hTDP1 cells with camptothecin (screen for TDP1 inhibitors). chicken DT40 Tdp1-/-;hTDP1 cells + 20 nM CPT, ATP luminescence, 48 h. Potency, µM (doses to about 46.2 µM), usual class: inhibitors. actives 12% (n = 420,000); also: nearly all actives have a fitted effect of over 55% in size
#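 Cell growth measured by CellTiter-Glo luminescence after a minimum 48 h, 37 C compound exposure with 20 nM CPT in Tdp1-knockout DT40 cells stably expressing hTDP1, seeded 400/well; qHTS titration format.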
# HT1080-NT tox: kills 2HG-producing HT-1080-NT fibrosarcoma cells. HT-1080-NT fibrosarcoma viability, CellTiter-Glo ATP luminescence, 48 h. Potency, µM (highest dose often 46.1 µM), most hits filed as cytotoxic. actives 1.6% (n = 360,000). AID 686970;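 also: NT is the 2HG producing partner of a matched IDH1 knockdown line; nearly all actives have a fitted effect of over 55% in size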
#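 Luminescent CellTiter-Glo readout after 48 hours of compound exposure at 37 degrees C defined viability of HT-1080-NT cells. Activity was normalized to DMSO wells and cell-free media wells; concentration-response curves were fitted and assigned curve classes.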
# DT40 TDP1 no CPT: qHTS for Inhibitors of human tyrosyl-DNA phosphodiesterase 1 (TDP1): qHTS in cells in absence of CPT. AID 686978, 2013. Potency, µM (top dose mostly 46.2 µM), usual class: inhibitors. actives 15% (n = 420,000). DT40 Tdp1-/- hTDP1 cells, no CPT, ATP luminescence, 48 h; also: nearly all actives have a fitted effect of over 55% in size
#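 Camptothecin absent (DMSO only). Human TDP1-complemented DT40 knockout cells, 400 cells/well, 37 °C for minimum 48 hr; ATP measured via CellTiter-Glo, 30 min dark incubation, luminescence.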
# Numbers stand for hits; 0 = inactive; ? = inconclusive; - = not tested or not shown; [ ] = dose if it differs, or a comment. Unless noted, calls follow the shape of the dose curve; as a rule, active = well fitted curve in the direction sought with a large enough effect; inconclusive = small, poorly fitted or top-dose-only effect, or another doubt; inactive = no such curve, though single readings can be large; an effect the other way counts as inactive or inconclusive.
SMILES,HT1080 IDH1KD tx,IL1B secr inh,ALOX12 inh,DT40 TDP1 CPT,HT1080-NT tox,DT40 TDP1 no CPT
CC1CCCCN1S(=O)(=O)c1ccc(C(=O)N(CCCN(C)C)c2nc3cc4c(cc3s2)OCO4)cc1 (stereo not given),0,0,0,0,0,0
Cc1cccc(-c2c(NC(=O)c3ccco3)oc3c(C)cccc3c2=O)c1,0,0,0,?,0,26µM
O=C(O)c1ccccc1NS(=O)(=O)c1ccc(N/N=C/c2c(-c3ccccc3)[nH]c3ccccc23)c([N+](=O)[O-])c1,-,-,13µM,-,-,-
COC(=O)C1=C(C)NC(C)=C(C(=O)OC)C(N2C(=O)CCC2=O)C1 (stereo not given),-,-,0,-,-,-
CCOC(=O)c1ccc(N2C(=O)c3[nH]nc(-c4ccc(OCC)cc4)c3C2c2cccs2)cc1 (stereo not given),-,-,0,7.3µM,-,3.7µM
COc1ccc(C(=O)NCc2ccc3c(c2)CCN3C(=O)c2ccccc2)cc1,-,-,0,23µM,-,23µM
CCc1nnc2c3ccccc3nc(Nc3ccc(F)c(Cl)c3)n12,-,-,0,18µM,-,18µM
Cn1c(=O)c2c(ncn2Cc2cc(-c3ccccc3)no2)n(C)c1=O,0[9.24 µM],0,0,?,0,25.9µM
CC1CCN(C(=O)C2CCCN(S(=O)(=O)c3cccc4nsnc34)C2)CC1 (stereo not given),0,0,0,?,0,0
NC(=O)C1CCN(C2=C(NS(=O)(=O)c3ccc(Br)cc3)C(=O)c3ccccc3C2=O)CC1,?,0,0,23µM,?,18µM
O=C(CCNS(=O)(=O)c1cccs1)N1CCN(c2cccc(Cl)c2)CC1,0,0,0,?,0,?
CCOc1ccc(CN(C)C(=O)c2cc(S(=O)(=O)Nc3ccc(C)cc3)ccc2C)cc1,-,-,0,-,-,-
Cc1ccc(-c2nn3c(CCCC(=O)O)nc4ccccc4c3nc2=O)cc1C,-,-,0,-,-,-
O=C(c1cc2nc(-c3ccco3)cc(C(F)(F)F)n2n1)N1CCN(Cc2ccccc2)CC1,0,0,0,18µM,0,?
COc1cccc(-c2nnc(NC(=O)c3cccc(F)c3)o2)c1,0,0,?,3.3µM,0,3.3µM
COc1cc(S(=O)(=O)N2CCN=C2c2ccccc2)ccc1F,?,0,0,?,?,23µM
S=C(c1ccc(-c2ccc(Cl)cc2)o1)N1CCCCC1,0,-52,16µM,?,?,?
COC(=O)c1ccc(Nc2nc(-c3ccccc3Cl)nc3ccccc23)cc1,-,-,?,?,-,16.4µM
COc1ccc(N(C(=O)CCC(=O)Nc2cc(C)on2)C(C(=O)NC2CCCC2)c2ccco2)cc1 (stereo not given),0,0,0,0,0,0
CCN1C(=NCC2CC2)N[C@@H](c2ccccc2)C(C(=O)OC)=C1C,0,0,?,?,0,?
CC(C)(C)OC(=O)C[C@@H]1C/C=C\C[C@H](CC(=O)N[C@H](CO)Cc2ccccc2)C(=O)N[C@@H](Cc2c[nH]c3ccccc23)COC1=O,0,0,0,26µM,0,?
Cc1c(Cl)ccc2c(C(=O)O)cc(-c3ccccn3)nc12,-,-,0,-,-,-
C=CCCC(=O)NC1CC(C)(C)Cc2c1cnn2-c1ccc(OC)cc1 (stereo not given),0,0,0,?,0,?
CN(C)c1ccc(/C=N/NC(N)=S)cc1[N+](=O)[O-],0,0,0,0,0,?
COc1ccc(N2CCN(C(=O)C(C)n3nc(C)c4sc5ccccc5c4c3=O)CC2)cc1 (stereo not given),-,-,0,?,-,16µM
SMILES,HT1080 IDH1KD tx,IL1B secr inh,ALOX12 inh,DT40 TDP1 CPT,HT1080-NT tox,DT40 TDP1 no CPT
O=C1Nc2ccccc2C12CCN([S+](=O)([O-])c1ccsc1)CC2,-,-,0,-,-,-
CC1CCN(c2c([N+](=O)[O-])c(=O)oc3ccccc23)CC1,0,0,0,16.4µM,0,23.1µM
COc1ccc(-c2noc(CN(C)S(=O)(=O)c3ccc(OC)cc3)n2)cc1,-,-,0,-,-,-
O=C(Nc1ccc2c(c1)OCCO2)c1cc2sccc2n1Cc1ccc(F)cc1,0,-,0,?,0,?
COc1ccc(OC)c(NC(=O)C2CCCN(S(=O)(=O)c3cccc4nonc34)C2)c1 (stereo not given),0,0,0,0,0,0
N#Cc1ccccc1CN1CCCCCCNC(=O)[C@@H]2CCC[C@@H]21,-,-,0,-,-,-
CC[C@@]1(C(=O)OC)N[C@H](CN(C)C(=O)c2ccccc2)[C@@H]2C(=O)N(C)C(=O)[C@@H]21,0,0,0,0,0,0
CCc1c(C(=O)NC(C)C2CCCO2)csc1C (stereo not given),0,0,?,0,0,0
Cc1ccccc1Cn1c(=O)n(CCCCCC(=O)NCc2ccc3c(c2)OCO3)c(=O)c2sccc21,-,-,0,0,-,0
C[C@H](NC(=O)N1CCn2c1nc1ccccc12)C(=O)NCCc1ccccc1,0,0,0,0,0,0
CCOc1ccc(S(=O)(=O)N(CC)CC)cc1N,0,0,0,0,0,0
O=[N+]([O-])c1ccc(OC/C=C2\Oc3ccc([N+](=O)[O-])cc3C2N2CCOCC2)cc1 (stereo not given),0,-58.9,0,?,?,23.1µM
CCOc1ccccc1OCC(=O)Nc1ccc2oc(C)nc2c1,-,-,0,-,-,-
Cc1cc(C)nc(N2CCN(c3ncnc4c3cnn4Cc3ccc(Cl)cc3Cl)CC2)n1,0,0,-,?,0,3.7µM
Cn1c(CC(=O)Nc2ccccc2F)nnc1SCC(=O)Nc1ccc2ccccc2c1,-,-,0,-,-,-
CCOc1ccccc1C(=O)N1CCC(Oc2ccc(C(=O)N(C)C)cn2)CC1,-,-,0,-,-,-
C=CCNC(=S)/N=c1/ccccn1C,0,0,?,0,0,0
Clc1ccc(CN2CCC(c3nc4ccc(Cl)cc4[nH]3)CC2)cc1,0,-61,?,16µM,0,12µM
COc1ccc(C2c3c(n(C)c4ccccc34)C(=O)N2CC(=O)Nc2cccc(F)c2)cc1 (stereo not given),-,-,0,?,-,?
Cc1cccc(Cl)c1N=CN1c2ccccc2-n2cccc2C1CCc1ccccc1 (stereo not given),-,-,0,-,-,-
O=C(Nc1ccc(Br)cc1F)c1cc(S(=O)(=O)NC2CCCCC2)ccc1F,-,-,0,23µM,-,21µM
CC/C(O)=C1\C(=O)CC(c2ccccc2)CC1=NC(C)C (stereo not given),0,0,0,0,0,0
CN(CC(=O)Nc1ccccc1C(F)(F)F)Cc1nc2ccccc2o1,-,-,0,-,-,-
O=S(=O)(c1ccccc1)c1nnn2c1nc(NC1CCCC1)c1ccccc12,-,-,0[6.33 µM],-,-,-
COc1ccc(-c2coc3cc(OCC(=O)N4CCN(c5ccc(F)cc5)CC4)ccc3c2=O)cc1,-,-,0,-,-,-
CCN(CC)CCNC(=O)c1c2c(nc3ccccc13)C(=O)N(C1CCCCC1)C2,-,-,0,0,-,0
COc1ccc(C(CNC(=O)c2oc3ccc(C)cc3c2C)N2CCCCC2)cc1 (stereo not given),0,0,0,21µM,0,?
Cc1cccc(Cn2c(C(C)(C)C)cc3cccnc32)c1,?,0,0,?,?,21µM
C(=C\c1ccnc2ccccc12)/c1cc2c3c(c1)CCCN3CCC2,-,-,-,2.2µM,-,2µM
